PubChem BioAssay (EPA / NIEHS)
Some compounds were tested as several samples or in several runs, with calls that do not always agree. The source made the active and inactive calls. Rule for the calls: active = hit-call score of the fitted dose curve at least 0.9, where 1 is the maximum; inactive = score below 0.9.

Assay: CCTE_Shafer_MEA_acute_per_network_burst_electrodes_number_mean: CCTE's Neural Acute Assay for Mean Number of Electrodes in a Network Burst, Shafer Lab (AID 2284021);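 note: curves fitted for decreases only so hits reduce electrodes per burst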
Experimental: CCTE_Shafer_MEA_acute assay is conducted using Axion Biosystems 48 well microelectrode array (MEA) plates and Maestro recording system. Each well of the MEA plate contains a grid of 16 microelectrodes embedded in the culture surface. Electrically active cells, such as neurons, can be cultured over the electrodes, and electrical activity in these cells can be recorded extracellularly. The spontaneous firing of neurons is captured from each electrode on a microsecond timescale providing both temporally and spatially precise data. […] The CCTE_Shafer_MEA_acute assay uses primary cultures of rat cortical neurons. As these cultures mature over time, neural networks develop functional activity and form cohesive networks in which electrical activity can be highly coordinated. Baseline 40-minute recordings are made on days post-plating 13 or 15, followed by a secondary 40-minute recording after chemical exposure.CCTE_Shafer_MEA_acute_per_network_burst_electrodes_number_mean is a component of the CCTE_Shafer_MEA_acute assay. It measures the average number of electrodes with activity during a network burst (a temporally-clustered group of action potential firing across multiple electrodes) in a recording in a microelectrode array (MEA) using Axion Biosystems Maestro 768 channel amplifier with the AxIS adaptive spike detector. The recordings before and after chemical treatment are used to calculate a percent change in the mean number of electrodes participating in network bursts in each well.Data from the assay component CCTE_Shafer_MEA_acute_per_network_burst_electrodes_number_mean was analyzed into 1 assay endpoint. This assay endpoint, CCTE_Shafer_MEA_acute_per_network_burst_electrodes_number_mean, was analyzed in the negative analysis fitting direction relative to DMSO as the negative control and baseline of activity. Using a type of functional reporter, gain or loss-of-signal activity can be used to understand electrical activity.
Spontaneous activity in the cortical cultures was recorded using an Axion Biosystems Maestro 768 channel amplifier and Axion Integrated Studios (AxIS) v1.8 (or later) software. The amplifier recorded from all channels simultaneously (gain = 1200 x; sampling rate = 12.5 kHz/channel): raw signals were filtered with a Butterworth band-pass filter (300-5000 Hz), which filters out slower local field potentials leaving only fast potentials, i.e., "spikes", arising from extracellular currents associated with action potentials (Pine 2006; Wheeler and Nam 2011). On-line spike detection of filtered signals was conducted with the AxIS adaptive spike detector, using a threshold of 8x the root mean squared (rms) noise on each channel. Any electrodes with rms noise levels greater than 5 uV were grounded (e.g., no data were recorded). Once grounded, an electrode was grounded for the duration of the experiment. All recordings were conducted at 37 C. Wells were deemed usable if on the day of the exposure >/= 10 electrodes were active (defined as >/= 5 spikes/min). On DIV 13 or 15, a minimum of three wells from one cortical culture preparation were treated with each compound (0.03-40 uM). Prior to recording baseline activity, each mwMEA plate was placed in the Maestro at 37 C and allowed to sit for 20 min while firing rates stabilized. Baseline activity (40 min) was recorded before the addition of each compound. An additional 40 min of spontaneous activity was recorded in the presence of each compound. Changes in network parameters relative to baseline were assessed following compound treatment.

Row | SMILES | AC50 | outcome
1 | CC(C)(O)c1cnn2c(-c3ccc(F)c(-c4c(F)cccc4C#N)c3)cnc2n1 | 20 µM (active) | 
2 | Clc1ccc(C(c2ccc(Cl)cc2)C(Cl)Cl)cc1 | 2.69 µM (active) | 
3 | [Cl-].[Cl-].[Hg+2] | 24.6 µM (active) | 
4 | CCN(CC)CCO |  | inactive
5 | CCCCCOC(=O)c1ccccc1C(=O)OCCCCC |  | inactive
6 | CC(C)COC(=O)c1ccccc1C(=O)OCC(C)C |  | inactive
7 | ClC1=C(Cl)[C@]2(Cl)[C@H]3[C@H]([C@@H]4C=C[C@H]3C4)[C@@]1(Cl)C2(Cl)Cl |  | inactive
8 | c1ccc(N=Nc2ccccc2)cc1 |  | inactive
9 | c1ccc(NNc2ccccc2)cc1 |  | inactive
10 | Cc1ccc(N)c(N)c1 |  | inactive
11 | O=C(Oc1ccc(Br)cc1)N1CCN2CCC1CC2 |  | inactive
12 | COC(=O)Nc1nc2ccccc2[nH]1 |  | inactive
13 | O=P(OCCCl)(OCCCl)OCCCl |  | inactive
14 | O=C(N[C@H](c1ccccc1)[C@@H]1CN2CCC1CC2)c1c(Cl)ccc(C(F)(F)F)c1Cl |  | inactive
15 | N#CC(Br)Br |  | inactive
16 | CCCCCCCCn1sccc1=O | 6.8 µM (active) | 
17 | O=[N+]([O-])c1ccc(Oc2ccc(Cl)cc2Cl)cc1 | 20 µM (active) | 
18 | O=[N+]([O-])C(Br)(CO)CO | 32 µM (active) | 
19 | CCN(CC)N=O |  | inactive
20 | CC(C)(C)C(O)(CCc1ccc(Cl)cc1)Cn1cncn1 (stereo unspecified) |  | inactive
21 | Clc1ccc(C(c2ccc(Cl)cc2)C(Cl)(Cl)Cl)cc1 | 4.35 µM (active) | 
22 | ClC1=C(Cl)C2(Cl)C3C(Cl)C=CC3C1(Cl)C2(Cl)Cl (stereo unspecified) | 4.31 µM (active) | 
23 | O=Cc1ccco1 |  | inactive
24 | CCCCOC(=O)c1ccccc1C(=O)OCc1ccccc1 | 5 µM (active) | 
25 | ClCCOCCCl |  | inactive
26 | CCC(C)c1ccc(O)cc1 (stereo unspecified) |  | inactive
27 | C[N+](C)(C)CC1CO1 (stereo unspecified) |  | inactive
28 | CCC[CH2][Sn]([Cl])([CH2]CCC)[CH2]CCC | 0.992 µM (active) | inactive
29 | Cc1cc(N=Nc2ccccc2C)ccc1N |  | inactive
30 | CC(C)(OOC(C)(C)c1ccccc1)c1ccccc1 |  | inactive
